Test results from the supplement of paper PMC9262897, “Low-cost anti-mycobacterial drug discovery using engineered E. coli” (Nature Communications, 2022).
Counter-ions that a name gives are not always drawn. ± gives the standard deviation of the averaged measurements.

Test system: E. coli TESEC Mtb Alr
Experiment: growth (OD600 after 10 h); higher = more growth (less inhibition)
Settings: compound 0.1 mM
Procedure: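 TESEC Mtb Alr E. coli, or the Alr+ wild-type control, in 384-well plates with Prestwick library compounds at 0.1 mM and 1% DMSO, across arabinose induction levels of 1E3 to 1E7 nM. Growth is read as OD600 after 10 h at 37 °C in triplicate biological replicates.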

[1] = arabinose 1000 nM, raw OD600 reference: median of DMSO wells 0.294, cell-free background 0.041
[2] = arabinose 10000 nM, raw OD600 reference: median of DMSO wells 0.264, cell-free background 0.041
[3] = arabinose 100000 nM, raw OD600 reference: median of DMSO wells 0.201, cell-free background 0.041
[4] = arabinose 1000000 nM, raw OD600 reference: median of DMSO wells 0.193, cell-free background 0.041
[5] = arabinose 10000000 nM, raw OD600 reference: median of DMSO wells 0.146, cell-free background 0.041

Compound	growth [1]	growth [2]	growth [3]	growth [4]	growth [5]
CCN[C@@H](C)Cc1cccc(C(F)(F)F)c1 [Dexfenfluramine hydrochloride]	0.315 ± 0.0066	0.261 ± 0.0059	0.232 ± 0.027	0.174 ± 0.0053	0.158 ± 0.0058
CCN(C(C)=O)c1cccc(-c2ccnc3c(C#N)cnn23)c1 [Zaleplon]	0.259 ± 0.0063	0.238 ± 0.004	0.205 ± 0.028	0.154 ± 0.0051	0.132 ± 0.0056
C[C@@H]1O[C@@H](O[C@@H]2C=C3CC[C@@H]4[C@H](CC[C@]5(C)[C@@H](c6ccc(=O)oc6)CC[C@]45O)[C@@]3(C)CC2)[C@H](O)[C@H](O)[C@H]1O [Proscillaridin A]	0.247 ± 0.0077	0.256 ± 0.016	0.13 ± 0.0072	0.108 ± 0.0053	0.134 ± 0.0043
CC(C)c1cccc(C(C)C)c1O [Propofol]	0.309 ± 0.017	0.255 ± 0.0092	0.202 ± 0.0052	0.175 ± 0.0063	0.144 ± 0.0055
O[C@@H]1CCCC[C@H]1N1CCC(c2ccccc2)CC1 [L(-)-vesamicol hydrochloride]	0.281 ± 0.014	0.251 ± 0.0068	0.176 ± 0.012	0.182 ± 0.0074	0.141 ± 0.0046
C=CCC1(CC(C)C)C(=O)NC(=O)NC1=O [Butalbital]	0.282 ± 0.011	0.276 ± 0.0052	0.198 ± 0.012	0.211 ± 0.0091	0.149 ± 0.0019
CN[C@@H]1C[C@@H](c2ccc(Cl)c(Cl)c2)c2ccccc21 [Indatraline hydrochloride]	0.0417 ± 0.00046	0.0413 ± 0.00055	0.0425 ± 0.0013	0.03897 ± 0.00015	0.0445 ± 0.002
Fc1ccc(C(OCCN2CCN(CCCc3ccccc3)CC2)c2ccc(F)cc2)cc1	0.04027 ± 0.00025	0.0453 ± 0.00061	0.0419 ± 0.0013	0.045 ± 0.00035	0.0435 ± 0.00049
